Results on five compounds are retold here after PubChem BioAssay (EPA / NIEHS).

Records with an inconclusive call do not appear. Active and inactive are the calls of the source. The calls were made as follows, unless noted: active = hit-call score of the fitted dose curve at least 0.9, where 1 is the maximum; inactive = score below 0.9.

The target in assay [1] is Paired box protein Pax-6 (Homo sapiens) (UniProt P26367). The experiment in a line: ATG_Pax6_CIS: Attagene CIS-FACTORIAL HepG2 Assay for human Paired Box 6 (PAX6) (AID 2282956). As to conditions: HepG2 CIS-FACTORIAL PAX6 reporter transcription, RNA readout; actives raise or lower the signal. Summed up: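 Fluorescent RT-PCR products separated by capillary electrophoresis report PAX6-linked promoter mRNA in HepG2 cells 24 h post-dose. Curves fitted bidirectionally, DMSO as negative control.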

Assay [2] can be described thus: ATG_PXRE_CIS: Attagene CIS-FACTORIAL HepG2 Assay for human Pregnane X Receptor Element (PXRE) (AID 2282957). To be noted: HepG2 Attagene CIS-FACTORIAL PXRE reporter, mRNA; actives raise or lower the signal. Summed up: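 Endogenous transcription factor activity in HepG2 was gauged through induction of reporter mRNA driven by a cis-regulating promoter element, sampled 24 h post-treatment. Activity was fitted in both directions against DMSO negative control.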

A short description of assay [3]: ATG_PPRE_CIS: Attagene CIS-FACTORIAL HepG2 Assay for human Peroxisome Proliferator-activated Response Element (PPRE) (AID 2282958). As to conditions: HepG2 PPRE cis-element reporter, Attagene transcription factor profiling; actives raise or lower the signal. Summed up:
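Cells are first transfected transiently with the multiplexed reporter library, then dosed for 24 h. Total RNA is reverse-transcribed, amplified, fluorescently end-labeled and HpaI-cut before capillary electrophoresis; activity is fitted bidirectionally against DMSO controls.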

Assay [4] is described as follows: ATG_RORE_CIS: Attagene CIS-FACTORIAL HepG2 Assay for human RAR-related Orphan Receptor Element (RORE) (AID 2282959). As to conditions: HepG2 Attagene cis-factorial RORE reporter, mRNA; actives raise or lower the signal. Summed up:
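Cells were HepG2 carrying transfected cis-regulated reporter constructs, dosed for 24 hours. Total RNA was reverse-transcribed and reporter cDNA amplified, fluorescently labeled and sized by capillary electrophoresis. Activity was fitted bidirectionally relative to DMSO.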

The nature of assay [5]: ATG_Sox_CIS: Attagene CIS-FACTORIAL HepG2 Assay for human SRY-box transcription factor (SOX) (AID 2282960). As to conditions: HepG2 Attagene cis-factorial SOX reporter, mRNA; actives raise or lower the signal. Summed up: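 Transient MRTU transfection of HepG2; 24 h compound incubation; TriZol RNA, oligo(dT) RT, PCR, 6-FAM primer extension, HpaI cut, CE. Bidirectional fit, DMSO = baseline.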

Assay [6] concerns the target Transcription factor Sp1 (Homo sapiens) (UniProt P08047). The assay is described as follows: ATG_Sp1_CIS: Attagene CIS-FACTORIAL HepG2 Assay for human Specificity Protein 1 (Sp1) (AID 2282961). As to conditions: HepG2 Sp1 cis-reporter transcription, actives raise or lower the signal. Summed up: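 Endogenous Sp1 activity was gauged in human liver HepG2 cells bearing transfected reporter units under a cis-regulating promoter. After 24 h dosing, reporter mRNA was quantified by RT-PCR with capillary electrophoresis, and activity fitted bidirectionally versus DMSO.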

The nature of assay [7]: ATG_SREBP_CIS: Attagene CIS-FACTORIAL HepG2 Assay for human Sterol Regulatory Element Binding (SREBP) (AID 2282962). To be noted: HepG2 Attagene cis-factorial SREBP reporter, mRNA; actives raise or lower the signal. Summed up:
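Endogenous factor activity is measured in HepG2 through multiplexed reporter units under cis-element control. Following a 24 h incubation, reporter transcripts are reverse-transcribed, PCR-amplified and sized by capillary electrophoresis; activity is fitted in both directions relative to DMSO.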

Assay [8] can be described thus: ATG_TA_CIS: Attagene CIS-FACTORIAL HepG2 Assay for human TA Basal Promoter (AID 2282964). As to conditions: HepG2 Attagene CIS-factorial TA basal promoter reporter; actives raise or lower the signal. Summed up: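 Background internal-marker endpoint from a 52-component HepG2 cis-reporter panel. Cells treated 24 h; reporter transcripts quantified via RT-PCR and CE fluorescence against DMSO baseline.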

A short description of assay [9]: ATG_TCF_b_cat_CIS: Attagene CIS-FACTORIAL HepG2 Assay for human T-Cell-Factor with beta-catenin (TCF/b-cat) (AID 2282965). As to conditions: HepG2 TCF/beta-catenin cis-reporter transcription, actives raise or lower the signal. Summed up: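 Endogenous transcription factor activity is captured through cis-promoter reporter constructs transiently introduced into human HepG2 liver cells. Induced reporter mRNA is measured after 24 h and fitted bidirectionally relative to DMSO.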

The nature of assay [10]: ATG_TAL_CIS: Attagene CIS-FACTORIAL HepG2 Assay for human TAL Basal Promoter (AID 2282966).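 Also: background control endpoint measuring basal TAL promoter reporter mRNA not a specific factor.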 To be noted: HepG2 Attagene cis-factorial TAL promoter reporter; actives raise or lower the signal. Summed up: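 Endogenous transcription-factor activity is sensed in HepG2 cells through transfected cis-promoter reporter constructs. After 24 h dosing, reporter transcripts are quantified by RT-PCR and capillary electrophoresis. Gain or loss of signal is fitted relative to DMSO.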

Assay [11] is described as follows: ATG_TGFb_CIS: Attagene CIS-FACTORIAL HepG2 Assay for human Transforming Growth Factor (TGF) (AID 2282967). As to conditions: HepG2 Attagene CIS TGFb reporter, mRNA transcription; actives raise or lower the signal. Summed up: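 Liver HepG2 line, cis-factorial reporter panel, 24 h dosing. Quantitation: RT-PCR products labeled with 6-FAM, cut with HpaI, resolved by capillary electrophoresis; DMSO-referenced bidirectional analysis.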

Assay [12] can be described thus: ATG_VDRE_CIS: Attagene CIS-FACTORIAL HepG2 Assay for human Vitamin D Receptor Element (VDRE) (AID 2282968). As to conditions: HepG2 VDRE cis-reporter transcription, actives raise or lower the signal. Summed up:
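Measures endogenous factor activity through cis-element-driven reporter transcripts in transiently transfected HepG2. Cells are treated 24 h; reporter mRNA is quantified by RT-PCR and capillary electrophoresis; fitting is bidirectional.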

The target in assay [13] is Estrogen receptor (Homo sapiens) (UniProt P03372). The assay is described as follows: ATG_ERa_TRANS: Attagene TRANS-FACTORIAL HepG2 Assay for human Estrogen Receptor alpha (ERa) (AID 2282970; active = hit-call score of the fitted dose curve at least 0.9, where 1 is the maximum). To be noted: HepG2 Attagene TRANS ERa GAL4 reporter, mRNA. Summed up: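 Transfected HepG2 cells carrying GAL4-UAS-driven reporter units were dosed for 24 hours. Total RNA was reverse-transcribed, reporter sequences PCR-amplified, FAM-labelled, HpaI-digested and resolved by capillary electrophoresis. Increases over DMSO control defined activity.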

Assay [14] deals with X-box-binding protein 1 (Homo sapiens) (UniProt P17861). The experiment in a line: ATG_Xbp1_CIS: Attagene CIS-FACTORIAL HepG2 Assay for human X-box Binding Protein 1 (XBP1) (AID 2282972). As to conditions: HepG2 XBP1 cis-element reporter, Attagene multiplex; actives raise or lower the signal. Summed up: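 Multiplexed cis-reporter readout in transfected HepG2 liver cells. Exposure lasted 24 hours. Activity in either direction was fitted against DMSO as negative control and baseline.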

Assay [15] can be described thus: ATG_GAL4_TRANS: Attagene TRANS-FACTORIAL HepG2 Assay for GAL4 (Internal Marker) (AID 2282976; active = hit-call score of the fitted dose curve at least 0.9, where 1 is the maximum). To be noted: HepG2 Attagene TRANS GAL4 internal marker reporter. Summed up: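 Fluorescence from capillary electrophoresis of labelled RT-PCR products quantifies reporter mRNA induction after 24 h dosing of HepG2 cells carrying transfected GAL4-UAS reporter transcription units. Vehicle DMSO serves as baseline.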

In assay [16] the target is Signal transducer and activator of transcription 3 (Homo sapiens) (UniProt P40763). The experiment in a line: ATG_STAT3_CIS: Attagene CIS-FACTORIAL HepG2 Assay for human Signal Transducer and Activator of Transcription 3 (STAT3) (AID 2282963). To be noted: HepG2, Attagene cis-factorial STAT3 reporter transcription; actives raise or lower the signal. Summed up: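 Cis-factorial format: endogenous transcription factors in HepG2 drive transfected reporter units. After 24 h treatment, reporter RNA was reverse-transcribed, amplified, FAM-labelled and HpaI-digested before CE analysis; activity scored in both directions against DMSO.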

Assay [17] concerns the target Steroid hormone receptor ERR1 (Homo sapiens) (UniProt P11474). The assay is described as follows: ATG_ERRa_TRANS: Attagene TRANS-FACTORIAL HepG2 Assay for human Estrogen-Related Receptor alpha (ERRa) (AID 2282971; active = hit-call score of the fitted dose curve at least 0.9, where 1 is the maximum). As to conditions: HepG2 Attagene TRANS reporter, ERRa transactivation. Summed up: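 HepG2 cells were transiently transfected with multiple GAL4-UAS reporter units, then dosed with compound for 24 h. Total RNA was reverse-transcribed, reporter cDNA PCR-amplified and fluorescently labelled, and fragments resolved by capillary electrophoresis; induction was compared with DMSO.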

The nature of assay [18]: ATG_M_19_TRANS: Attagene TRANS-FACTORIAL HepG2 Assay for M19 Transcription Factor (Internal Marker) (AID 2282974; active = hit-call score of the fitted dose curve at least 0.9, where 1 is the maximum). As to conditions: HepG2 Attagene TRANS-FACTORIAL M19 internal marker reporter. Summed up: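 Cells: human HepG2, transiently transfected with multiplexed reporter transcription units. Exposure: 24 h. Detection: RT-PCR of reporter mRNA with capillary electrophoresis. Analysis: gain-of-signal vs DMSO.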

Chain of X-box-binding protein 1 (Homo sapiens) (P17861 whole entry, looked up): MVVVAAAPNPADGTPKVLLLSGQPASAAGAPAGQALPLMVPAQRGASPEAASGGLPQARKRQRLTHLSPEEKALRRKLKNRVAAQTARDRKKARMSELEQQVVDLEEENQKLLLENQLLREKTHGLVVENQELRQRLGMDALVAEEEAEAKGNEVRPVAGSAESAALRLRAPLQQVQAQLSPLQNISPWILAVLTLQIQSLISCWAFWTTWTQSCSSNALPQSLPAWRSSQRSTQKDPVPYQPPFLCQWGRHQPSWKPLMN
Chain of Transcription factor Sp1 (Homo sapiens) (P08047 whole entry, looked up): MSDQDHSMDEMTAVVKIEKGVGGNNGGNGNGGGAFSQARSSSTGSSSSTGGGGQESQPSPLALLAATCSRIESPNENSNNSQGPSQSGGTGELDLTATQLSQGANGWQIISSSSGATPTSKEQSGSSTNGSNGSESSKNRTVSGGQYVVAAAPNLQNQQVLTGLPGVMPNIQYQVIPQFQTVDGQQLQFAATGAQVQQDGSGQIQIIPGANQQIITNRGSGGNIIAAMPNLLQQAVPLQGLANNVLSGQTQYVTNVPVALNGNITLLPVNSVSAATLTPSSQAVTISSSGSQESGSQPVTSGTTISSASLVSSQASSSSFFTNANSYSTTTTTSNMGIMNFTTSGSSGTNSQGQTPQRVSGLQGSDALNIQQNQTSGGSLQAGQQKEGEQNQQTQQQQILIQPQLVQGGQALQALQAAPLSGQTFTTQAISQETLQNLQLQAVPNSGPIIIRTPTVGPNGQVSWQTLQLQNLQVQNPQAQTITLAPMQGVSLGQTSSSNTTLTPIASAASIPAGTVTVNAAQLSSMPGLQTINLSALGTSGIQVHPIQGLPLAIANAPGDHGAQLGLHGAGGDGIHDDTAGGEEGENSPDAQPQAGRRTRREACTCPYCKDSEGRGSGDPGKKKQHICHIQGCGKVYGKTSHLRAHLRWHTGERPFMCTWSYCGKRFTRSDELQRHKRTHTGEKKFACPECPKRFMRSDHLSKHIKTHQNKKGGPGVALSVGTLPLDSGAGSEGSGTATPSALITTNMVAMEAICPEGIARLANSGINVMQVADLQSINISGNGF
Chain of Paired box protein Pax-6 (Homo sapiens) (P26367 whole entry, looked up): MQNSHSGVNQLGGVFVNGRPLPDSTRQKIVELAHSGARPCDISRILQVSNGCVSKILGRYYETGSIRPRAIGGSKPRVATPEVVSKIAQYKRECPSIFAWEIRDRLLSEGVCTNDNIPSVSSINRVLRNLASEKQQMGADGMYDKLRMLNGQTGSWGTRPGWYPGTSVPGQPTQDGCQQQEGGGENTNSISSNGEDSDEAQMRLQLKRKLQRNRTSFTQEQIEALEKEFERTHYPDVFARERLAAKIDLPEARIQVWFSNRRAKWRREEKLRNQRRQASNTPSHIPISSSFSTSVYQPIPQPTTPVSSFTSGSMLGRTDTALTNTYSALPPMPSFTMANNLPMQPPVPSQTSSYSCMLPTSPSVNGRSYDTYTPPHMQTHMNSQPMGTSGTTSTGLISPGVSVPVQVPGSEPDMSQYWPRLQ
Chain of Estrogen receptor (Homo sapiens) (P03372 whole entry, looked up, the tested form may be a part): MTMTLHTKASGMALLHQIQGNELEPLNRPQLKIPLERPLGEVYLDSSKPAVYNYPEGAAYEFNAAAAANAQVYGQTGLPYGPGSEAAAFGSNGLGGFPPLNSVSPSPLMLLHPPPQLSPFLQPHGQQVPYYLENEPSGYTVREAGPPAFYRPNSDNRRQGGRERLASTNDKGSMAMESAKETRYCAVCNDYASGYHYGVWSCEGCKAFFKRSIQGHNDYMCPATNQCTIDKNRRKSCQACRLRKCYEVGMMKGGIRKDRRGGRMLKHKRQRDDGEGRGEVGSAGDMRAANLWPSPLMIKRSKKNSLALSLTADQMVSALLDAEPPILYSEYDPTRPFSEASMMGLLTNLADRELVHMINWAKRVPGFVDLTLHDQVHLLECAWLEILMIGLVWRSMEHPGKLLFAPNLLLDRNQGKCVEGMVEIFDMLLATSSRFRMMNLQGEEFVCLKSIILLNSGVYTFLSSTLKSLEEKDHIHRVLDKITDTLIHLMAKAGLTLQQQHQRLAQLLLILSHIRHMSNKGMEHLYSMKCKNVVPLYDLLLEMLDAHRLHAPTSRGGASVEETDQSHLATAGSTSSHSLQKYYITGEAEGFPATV
Chain of Signal transducer and activator of transcription 3 (Homo sapiens) (P40763 whole entry, looked up): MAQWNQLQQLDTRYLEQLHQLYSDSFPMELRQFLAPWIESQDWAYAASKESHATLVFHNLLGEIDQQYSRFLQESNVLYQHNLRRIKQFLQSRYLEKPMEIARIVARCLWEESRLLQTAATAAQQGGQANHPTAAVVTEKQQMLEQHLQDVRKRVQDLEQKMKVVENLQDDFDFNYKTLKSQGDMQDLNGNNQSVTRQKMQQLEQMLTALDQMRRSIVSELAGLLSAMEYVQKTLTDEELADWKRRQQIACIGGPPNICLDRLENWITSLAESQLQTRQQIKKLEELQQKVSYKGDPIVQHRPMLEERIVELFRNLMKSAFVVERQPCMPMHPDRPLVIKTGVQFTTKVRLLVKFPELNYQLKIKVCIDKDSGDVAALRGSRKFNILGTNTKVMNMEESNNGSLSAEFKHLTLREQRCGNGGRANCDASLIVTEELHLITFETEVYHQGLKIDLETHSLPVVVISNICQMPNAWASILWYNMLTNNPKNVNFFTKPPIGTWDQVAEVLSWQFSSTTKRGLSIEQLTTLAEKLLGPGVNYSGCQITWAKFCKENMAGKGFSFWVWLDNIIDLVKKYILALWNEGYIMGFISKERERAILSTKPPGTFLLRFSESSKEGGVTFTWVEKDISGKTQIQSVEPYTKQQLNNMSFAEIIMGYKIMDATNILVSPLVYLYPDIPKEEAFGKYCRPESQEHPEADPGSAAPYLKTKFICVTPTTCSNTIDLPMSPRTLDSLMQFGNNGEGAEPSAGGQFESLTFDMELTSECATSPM
Chain of Steroid hormone receptor ERR1 (Homo sapiens) (P11474 whole entry, looked up, the tested form may be a part): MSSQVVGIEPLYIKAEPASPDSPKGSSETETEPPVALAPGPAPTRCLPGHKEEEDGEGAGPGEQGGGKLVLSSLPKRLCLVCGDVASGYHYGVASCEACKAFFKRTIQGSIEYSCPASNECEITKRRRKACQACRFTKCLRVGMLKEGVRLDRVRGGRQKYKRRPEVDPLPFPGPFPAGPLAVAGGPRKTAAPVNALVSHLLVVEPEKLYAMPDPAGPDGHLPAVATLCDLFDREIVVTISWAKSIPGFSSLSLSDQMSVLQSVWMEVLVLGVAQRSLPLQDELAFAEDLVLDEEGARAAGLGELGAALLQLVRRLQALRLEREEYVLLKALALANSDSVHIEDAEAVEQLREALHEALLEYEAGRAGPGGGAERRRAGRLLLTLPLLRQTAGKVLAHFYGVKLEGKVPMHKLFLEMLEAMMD

On to `CCCCCCCCCCCCCC(=O)OC(C)C`, for which the result in assay [1], in assay [2], in [3], in assay [4], in assay [5] and in assay [6] was inactive. In addition, the call in [7], in assay [8], in [9], in [10], in assay [11] and in assay [12] was inactive. In addition, the outcome in assay [13], in assay [14] and in assay [15] was inactive.

For orientation: AC50 means the concentration at which the activity in the assay is half-maximal. Regarding `O=S(=O)(O)c1ccc(Nc2nc(Nc3ccc(C=Cc4ccc(Nc5nc(Nc6ccc(S(=O)(=O)O)cc6)nc(N(CCO)CCO)n5)cc4S(=O)(=O)O)c(S(=O)(=O)O)c3)nc(N(CCO)CCO)n2)cc1`, the outcome in assay [1], in [3], in [4], in assay [5], in [6] and in [7] was inactive. In addition, the compound was classed as inactive in [16], in assay [9], in [10], in assay [11], in [12] and in assay [17]. Also, the result in [14] and in assay [15] was inactive. Also, the AC50 in assay [2] is 21.2 µM (active).

As for `CCOC(=O)C1=NN(c2ccc(Cl)cc2Cl)C(C)(C(=O)OCC)C1` (stereo not given), the outcome in assay [1], in [3], in [4], in [5], in assay [6] and in [7] was inactive. The outcome in assay [16], in assay [9], in assay [10], in assay [11], in [12] and in assay [13] was inactive. Moreover, the compound was called inactive in assay [17], in assay [14], in [18] and in assay [15]. Further, the AC50 in assay [2] was 9.36 µM (active).

As to `Nc1ccc(Cl)c(N)c1`, the compound was called inactive in assay [1], in [2], in assay [3], in assay [5], in [6] and in assay [7]. For the same compound, the result in assay [16], in assay [8], in assay [9], in [10], in assay [11] and in assay [12] was inactive. Further, the compound was classed as inactive in [13] and in [15].

For the compound `CC(=O)c1ccc(S(=O)(=O)NC(=O)NC2CCCCC2)cc1`, the compound was called inactive in assay [1], in [3], in assay [5], in [6], in assay [7] and in [16]. The result in assay [8], in [9], in assay [10], in assay [11], in assay [12] and in [14] was inactive. The compound was classed as inactive in [18]. Moreover, the AC50 in [2] was 100 µM (active).
